Measured values as given in PubChem BioAssay AID504332 (National Center for Advancing Translational Sciences (NCATS), 2011).
In all, about 350,000 compounds went through this assay and about 31,000 (8.9%) were called active. About 15% were inconclusive and are not listed. Only a selection was taken, and actives are over-represented in it overall. Unmarked numbers belong to inactive results. The call rests on the fitted dose curve; in most records, active means well fitted inhibition curve with a large enough effect; inconclusive means small, poorly fitted or top-dose-only effect; inactive means no such curve, though single readings can be large or run the other way.

Target: Histone-lysine N-methyltransferase EHMT2 (Homo sapiens) (UniProt Q96KQ7)
Sequence (Q96KQ7 913-1193 limits assumed): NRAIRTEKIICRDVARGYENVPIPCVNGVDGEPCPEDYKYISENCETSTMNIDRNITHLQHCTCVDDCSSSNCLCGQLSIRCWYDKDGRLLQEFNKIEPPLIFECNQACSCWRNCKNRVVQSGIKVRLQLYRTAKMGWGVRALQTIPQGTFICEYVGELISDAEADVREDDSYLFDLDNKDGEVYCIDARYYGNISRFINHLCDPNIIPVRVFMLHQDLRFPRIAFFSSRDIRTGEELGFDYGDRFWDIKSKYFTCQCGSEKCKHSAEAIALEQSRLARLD
Experiment: qHTS Assay for Inhibitors of Histone Lysine Methyltransferase G9a; further: nearly all actives have a fitted effect of over 75% in size
Conditions: G9a H3K9 monomethylation, AlphaScreen, 2 h; series mostly up to 59 µM; activity, negative = inhibition: at the top concentration
From the text: Methylated lysines, on the N-terminal tails of histone proteins serve as epigenetic markers to recruit factors that can then modify local chromatin structure to lead to functional consequences. G9a and other members of the SUV39 family of the SET domain-containing superfamily of histone lysine methyltransferases (HMT) have been identified to specifically methylate Lys9 of histone H3 (H3K9). G9a catalyzes the mono- and di-methylation of H3K9 in mammalian euchromatic regions, where the resulting H3K9me2 is indicative of transcriptional repression. […] The inhibition of G9a will result in transcriptional activation and work synergistically with DNA methyltransferase and histone deacetylase inhibitors, to kill cancer cells. This qHTS assay for identification of G9a inhibitors is a chemiluminescence based AlphaScreen (PerkinElmer). Methylation of biotinylated-histone peptide is measured through specific antibody-based detection, in conjunction with streptavidin-coated donor and anti-IgG antibody-coated acceptor beads. The method is particularly well suited for detection of inhibitors acting by the desired histone peptide competitive mechanism and is applicable to testing other HMTs. Although AlphaScreen has significant advantages with its utility in a variety of epigenetic target assays, the primary screening data provided in this deposition should be used with caution due to the prevalence of screening artifacts. An AlphaScreen counterscreen is highly recommended to be run against any putative actives to eliminate non specific artifacts. Alternatively, one can use other AlphaScreen assays in PubChem to filter out promiscuous hits. Quinn et al. A chemiluminescence-based method for identification of histone lysine methyltransferase inhibitors. Mol Biosyst 6(5): 782-8. 2010. PMID: 20567762 [2] Baell,Holloway. New substructure filters for removal of pan assay interference compounds (PAINS) from screening libraries and for their exclusion in bioassays. J Med Chem. 53(7):2719-40. 2010. PMID: 20131845 NIH Molecular Libraries Probe Production Network [MLPCN] NIH Chemical Genomics Center [NCGC] Structural Genomics Consortium (SGC) NIH Grant: 5U54 MH084681-02
To each well of a 1,536w plate, 2ul of HMT enzyme (final 20nM) were added, using a nanoliter dispenser. The G9a- and GLP-inhibitor BIX-01294 (CID: 25150857) are used as an intraplate control, with a 16-point titration in duplicate. A Kalypsys pin-tool transferred 23nl of library compound solution in DMSO to each well. Following a 15 min incubation of enzyme with compounds at room temperature, 1ul mixture of b-H3K9 peptide substrate (final 500nM) and SAM cofactor (final 20uM) were added. Reactions were allowed to proceed at room temperature for 2 hours. Methylated b-H3K9 peptide product was detected with 0.5 ug/mL rabbit polyclonal anti-monomethyl histone H3K9 antibody (Abcam Inc., Cambridge, MA) and 20 ug/mL each streptavidin-coated donor and anti-rabbit IgG acceptor AlphaScreen beads. Antibody and beads were added in a 1ul dispense, for a final volume of 4ul, and plates were incubated, protected from the light, for 10 min at room temperature. Microplates were then read on an EnVision multilabel plate reader using the 1,536 plate HTS AlphaScreen aperture (excitation time 80 ms, measurement time 240 ms).
On the % scale 0 is the no-effect control and ±100 the full control effect; potency means the concentration at half of the fitted maximal effect.

| Structure (SMILES) | activity, negative = inhibition | Potency |
| --- | --- | --- |
| COCCCn1c(SCC(=O)Nc2oc(C)c3c(C)n[nH]c(=O)c23)nc2sc3c(c2c1=O)CCC3 | – | 6.31 µM (active) |
| CCOc1ccc(NS(=O)(=O)c2ccc(C(=O)NCC(c3ccccc3OC)N3CCCC3)cc2)cc1 (stereo unspecified) | – | 1.26 µM (active) |
| CC1(C)CC(=O)c2ccc(O)cc2O1 | 43.9% [at 102 µM] | – |
| CC1Cc2ccccc2N1CC(=O)Nc1ccc(S(N)(=O)=O)cc1 (stereo unspecified) | -108% | – |
| Cc1cc2c(cc1S(=O)(=O)CCC(=O)Nc1ccc(OC(F)(F)F)cc1)OCC(=O)N2 | -2.89% | – |
| O=C(Nc1ccccc1F)c1ccc2c(c1)OCO2 | -7.42% [at 0.501 µM] | – |
| COc1cc(OC)cc(-c2c(-c3cccs3)c3cc(-c4ccc(OC)nc4)ccc3n2C)c1 | 0.323% [at 0.501 µM] | – |
| CC(C)(C)OC(=O)N1CCC(c2c(C(=O)N3CCc4ccccc4C3)cnn2-c2ccc(F)cc2)CC1 | -8.88% | – |
| CN(Cc1ccccc1)c1ncnc2onc(-c3ccc(F)cc3)c12 | 6.18% | – |
| CC(=O)c1ccccc1NC(=O)C1CC(=O)N(c2ccc3c(c2)OCCO3)C1 (stereo unspecified) | 5.62% | – |
| CC(=O)c1ccccc1OCc1ccc(C(=O)c2ccccc2)cc1 | 171% [at 102 µM] | – |
| O=C(CN1CCN(S(=O)(=O)c2ccc(Cl)s2)CC1)N1CCCCC1 | 18.1% [at 2.33 µM] | – |
| CCN(CC)CCCNC(=O)c1ccc2c(=O)n(Cc3ccc4c(c3)OCO4)c(=S)[nH]c2c1 | – | 31.6 µM (active) |
| COc1ccc(NS(=O)(=O)c2cc(NC(=O)COc3ccccc3F)ccc2OC)cc1 | 30.6% [at 12.7 µM] | – |
| O=c1c2ccccc2nc2n1C(CSCc1cccc(C(F)(F)F)c1)CS2 (stereo unspecified) | -8.59% [at 102 µM] | – |
| O=C(NCCc1c[nH]c2ccccc12)c1cc2ccccc2oc1=O | -44.1% [at 102 µM] | – |
| COc1cccc(C(=O)Nc2ccc3oc(-c4ccc5ccccc5c4)nc3c2)c1 | -48.7% | – |
| COc1ccc(C(=O)c2c3ccc([N+](=O)[O-])cc3[n+]([O-])n2CCCN)cc1 | -22.2% [at 2.33 µM] | – |
| Cc1ccc2nc(COc3cccc(NC(=O)c4cccc(Cl)c4)c3)cc(=O)n2c1 | 15.9% | – |
| Cc1nn(CC(=O)Nc2nc3ccccc3s2)c(C)c1[N+](=O)[O-] | 11.1% [at 0.501 µM] | – |
| COc1ccc(-c2cc(C3CCN(c4ncccc4[N+](=O)[O-])CC3)[nH]n2)cc1 | – | 50.1 µM (active) |
| CC(C)NC(=O)C(=O)N/N=C/c1ccco1 | 4.44% | – |
| CC(C)Oc1ccc(Cc2n[nH]c(=S)n2Cc2ccccc2)cc1Cl | – | 8.91 µM (active) |

| Structure (SMILES) | activity, negative = inhibition | Potency |
| --- | --- | --- |
| O=C(CSCc1c(Cl)cccc1Cl)NN1C(=O)c2ccccc2C1=O | -11.1% [at 2.33 µM] | – |
| CCN(CC(=O)Nc1c(F)cccc1F)C(=O)c1ccc(S(=O)(=O)N2CCCCC2)cc1 | 0.134% [at 12.7 µM] | – |
| O=C(COC(=O)Cc1ccc(Br)cc1)Nc1ccc(N2CCOCC2)cc1 | 4.16% | – |
| CC(=O)Oc1cccc(N2C(=O)CC(Nc3ccc(N4CCOCC4)cc3)C2=O)c1 (stereo unspecified) | -45.5% [at 12.7 µM] | – |
| COc1ccc(C2=NN(C(=O)CSc3nc(=O)n4ccc(C)cc4n3)C(c3ccc(C)cc3)C2)cc1 (stereo unspecified) | 4.89% [at 2.33 µM] | – |
| Cc1c(NC(=O)CSc2nnc(-c3cccnc3)n2N)c(=O)n(-c2ccccc2)n1C | 24.5% [at 12.7 µM] | – |
| Cc1ccc(C)c(OCCC(=O)Nc2cccc(S(=O)(=O)N3CCCC3)c2)c1 | 6.86% [at 0.501 µM] | – |
| CCN(c1ccc(Cl)cc1)S(=O)(=O)c1nnc(NC(=O)c2ccco2)s1 | -16.6% | – |
| Cc1noc(C)c1COc1ccc(C(=O)NCCOc2ccccc2)cc1 | 19.8% [at 12.7 µM] | – |
| c1ccc(COc2nsnc2N2CCOCC2)cc1 | – | 14.1 µM (active) |
| CC(=O)c1c(C)[nH]c(=S)c(C#N)c1-c1ccc(F)cc1 | – | 1.41 µM (active) |
| CN(CC(=O)NCc1cccnc1)S(=O)(=O)c1cc(Cl)ccc1Cl | -31.6% [at 102 µM] | – |
| O=C(Cn1cc(C(F)(F)F)ccc1=O)N/N=C/c1ccc(Cl)cc1Cl | 1.22% | – |
| O=c1onc(-c2c(F)cccc2F)n1-c1ccccc1Cl | 22.1% [at 102 µM] | – |
| O=C1CC2(CCN(C(=O)COc3ccc(F)cc3)CC2)Oc2ccccc21 | -12.9% [at 102 µM] | – |
| CCOc1ccccc1C(=O)NC1(C(F)(F)F)NC(=O)N(CCc2ccc(OC)c(OC)c2)C1=O (stereo unspecified) | -8.28% | – |
| COc1cc(C(=O)NCC(c2ccc(Cl)cc2)N2CCOCC2)cc(OC)c1OC (stereo unspecified) | 10.8% | – |
| O=C(NC1(C(F)(F)F)N=C(c2ccccc2)N(C2CCCCC2)C1=O)c1ccccc1F (stereo unspecified) | -8.07% | – |
| CC1CCN(c2ccc([N+](=O)[O-])c(SCCO)c2)CC1 | -14.6% | – |
| Cc1ccc(C2=N/C(=C\c3ccc(OS(=O)(=O)c4ccc(C)cc4)cc3)C(=O)O2)cc1 | 19.5% | – |
| CC(=O)c1sc(N/N=C\c2ccc(C)cc2)nc1C | 8.51% | – |
| Cc1ccc(S(=O)(=O)N(C)C)cc1NC(=O)COC(=O)/C=C/c1cccs1 | – | 28.2 µM (active) |
| CC[n+]1c(C)n(-c2ccccc2)c2ccc(NC(C)=O)cc21 | – | 14.1 µM (active) |
